The source of these data is PubChem BioAssay (NCATS).

The nature of experiment [1]: AP1 Signaling Pathway (AID 357; active = well fitted curve in either direction with a large enough effect, not every such curve was filed as active;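 note: ME-180 reporter cells stimulated with EGF at its EC50 level; % is set by controls: 0 for no effect and ±100 for the full control effect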). As to conditions: ME-180 AP-1-bla reporter, EGF-induced, beta-lactamase ratio, 5 h; at 17.2 µM (top of the series) unless noted. In a few lines:
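In this screen, ME-180 cells in Opti-MEM with 0.5% dialyzed FBS received EC50 EGF and compound titrations for 5 h. AP-1 reporter beta-lactamase was detected via CCF4 ratio, giving AC50 for positive and negative modulators.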

Experiment [2] has as its target Cytochrome P450 1A2 (Homo sapiens) (UniProt P05177). The experiment can be described thus: p450-cyp1a2 (AID 410; calls by dose curve;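 note: -100% = full effect of reference inhibitor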). A digest of the protocol: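 20nM CYP1A2, 100uM Luciferin-ME (=Km), 100mM KPO4; cpd 10 min RT; +NADPH regen, 60 min RT; stop/detect 20 min; luminescence. Normalized to furafylline 57 uM = full inhibition.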
Experiment [3] in a line: Stat Signaling Pathway (AID 446; active = well fitted curve in either direction with a large enough effect, not every such curve was filed as active;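 note: ME-180 cervical cancer cells given 40 pM IL-6 alongside compound; SIE-controlled beta-lactamase reporter measured as 460/530 nm FRET emission ratio; % is set by controls: 0 for no effect and ±100 for the full control effect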). To be noted: ME-180 (cervical carcinoma) SIE beta-lactamase reporter, IL-6 stimulated, 5 h; at 17.2 µM (top of the series) unless noted. In a few lines: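 FRET read-out (405 nm excitation, 460/530 nm emission) of a beta-lactamase reporter under a STAT-inducible element in ME-180 cervical carcinoma cells. Cells with compound receive 40 pM IL-6 for 5 h. Values are normalised to AC90 stimulation and AC90 JAK-inhibitor controls.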

The target of experiment [4] is Glucocorticoid receptor (Homo sapiens) (UniProt P04150). The experiment can be described thus: GR-GFP Redistribution (AID 450;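 active = compounds whose dose series gives a full or clear partial fitted curve of increased nuclear translocation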; note: potency is the fitted concentration of half-maximal effect).
Experiment [5] shares this target. The experiment can be described thus: GR-EFC Redistribution (AID 451; calls by dose curve; note: potency is the fitted concentration of half-maximal effect). To be noted: CHO-K1 GR-EFC translocation, beta-gal luminescence, 2 h. In a few lines:
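Translocation of GR-ED fusion to nuclear EA restores b-gal, read by luminescence after 1 h room-temperature detection. Engineered CHO-K1 biosensor cells, 1,000/well, exposed 2 h at 37 C to titrations up to 46 uM final.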

Experiment [6] concerns the target Mitogen-activated protein kinase 10 (Mus musculus) (UniProt Q61831). The experiment can be described thus: JNK3 AlphaScreen Assay (AID 530; active = well fitted curve in either direction with a large enough effect, not every such curve was filed as active;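 note: kinase came from lysate of stimulated human HepG2 cells; signal reports phosphorylation of biotinylated GST-cJun 1-79 at Ser73 with 10 µM ATP; % is set by controls: 0 for no effect and ±100 for the full control effect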). In a few lines: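 Kinase buffer: 20 mM Tris-HCl pH 7.6, 10 mM MgCl2, 1 mM DTT, 0.1 mM Na3VO4, 0.01% Tween-20; ATP 10 uM. Substrate biotin-GST-cJun(1-79), enzyme from activated HepG2 lysates. Detection by Ser73 phospho-antibody AlphaScreen.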

In experiment [7] the target is 3',5'-cyclic-AMP phosphodiesterase 4B (Homo sapiens) (UniProt Q07343). In words: qHTS Assay for Inhibitors of PDE-IV (AID 607; active = well fitted activation curve with a large enough effect in the main read-out, with a control signal flat, not every such curve was filed as active; note: % of control where 0% means no effect). In a few lines:
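Cell-based read-out of cAMP via a modified cyclic nucleotide-gated channel and membrane potential dye (535/590 nm) in HEK293 cells expressing PDE4 endogenously. Compounds tested up to 22.9 uM final; 100 uM RO 20-1724 reference.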
For orientation: Quantitative high-throughput screening tests each substance at several concentrations.

For experiment [8], the target named is Guanine nucleotide-binding protein G(i) subunit alpha-1 (Homo sapiens) (UniProt P63096). The experiment can be described thus: qHTS Assay for Inhibitors of RGS12 GoLoco Motif Activity (Green Fluorophore) (AID 879).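 Note: 0% = labeled peptide with Gαi1 and full inhibition = labeled peptide alone without protein; negative values mean loss of peptide binding seen as reduced polarization.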 In a few lines: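 A drop in FITC polarization marked displacement of the FITC-tagged RGS12 GoLoco peptide (10 nM) from Gαi1 (50 nM). Compounds were incubated 10 min at room temperature in Tris pH 7.5 buffer containing 150 mM NaCl, 0.1 mM GDP and 0.05% NP40; unlabeled peptide titration served as control.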

Experiment [9] is described as follows: qHTS Assay for Identification of Small Molecule Antagonists for NFkB Signaling Pathway (AID 895; active = well fitted inhibition curve with a large enough effect in the signal ratio, with a control signal flat, not every such curve was filed as active; the % refers to the signal ratio; note: potency is the fitted concentration of half-maximal effect). In a few lines:
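Beta-lactamase reporter read-out (460 and 530 nm emission ratio, 405 nm excitation, 2 hrs substrate loading RT) after 5 hr stimulation with 10 pM TNF alpha in compound-treated NFkB-bla ME-180 cells in low-serum medium.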

A short description of experiment [10]: qHTS Assay for Identification of Small Molecule Agonists for Thrombopoietin (TPO) Signaling Pathway (AID 917). Note: % is set by controls: 0 for no effect and ±100 for the full control effect. A digest of the protocol: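 Stimulation at the TPO EC50 (26 pM final) was used to detect activators. Ba/F3 mouse cells bearing human TPO receptor and a luciferase reporter under the Glycoprotein IIb promoter were exposed to compounds for 24 hrs at 37 C.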

The target of experiment [11] is Muscarinic acetylcholine receptor M1 (Rattus norvegicus) (UniProt P08482). The experiment can be described thus: qHTS Assay for Antagonists of Acetylcholine Muscarinic M1 Receptor: Measurement of IP-One Response (AID 944). Note: nearly all actives have a fitted effect of over 75% in size. Note: potency is the fitted concentration of half-maximal effect. In a few lines:
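Read-out: HTRF competition between d2-IP1 and Eu-cryptate anti-IP1 antibody, emission 620 and 665 nm. Stimulus was carbachol, EC80 (200 nM), for 30 min in M1-CHO cells (rat receptor), after 10 min compound pre-treatment.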

The target in experiment [12] is Pyruvate kinase (Leishmania mexicana) (UniProt Q27686). The experiment can be described thus: qHTS Validation Assay for Inhibitors of Leishmania Mexicana Pyruvate Kinase (AID 945).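 Note: 0% = DMSO only neutral control wells.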 In a few lines: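 Read-out: luminescence from PKLight stop/detection reagent, data normalized to DMSO. Reaction: 0.2 nM E451W LmPYK, 0.5 mM PEP, 0.1 mM ADP, pH 7.2, 1 h room temperature.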

Experiment [13] concerns the target Pyruvate kinase PKM (Homo sapiens) (UniProt P14618). The experiment can be described thus: qHTS Assay for Activators of Human Muscle Pyruvate Kinase (AID 954; active = well fitted curve in the direction sought with a large enough effect, not every such curve was filed as active;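 note: 0% = uninhibited enzyme and -100% = no enzyme or full thiadiazolimine inhibition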). A digest of the protocol:
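ATP production by PKM2 detected via luciferase luminescence after 1 h room-temperature reaction (0.1 nM enzyme, PEP at Km 0.5 mM, ADP 0.1 mM, pH 7.2 imidazole buffer). Inhibition scaled to no-enzyme control; activation referenced to 0.3 nM enzyme wells.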

The target in experiment [14] is Alpha-galactosidase A (Homo sapiens) (UniProt P06280). The experiment can be described thus: Counterscreen for Glucocerebrosidase Inhibitors: qHTS Assay for Human alpha-Galactosidase at pH 4.5 (AID 992). Note: 0% is about no effect. In a few lines: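 Fluorogenic 1536-well qHTS at pH 4.5 (citrate, Tween-20): 2 nM enzyme, 80 uM 4-MU-alpha-galactoside, 20 min room temperature, NaOH/glycine stop. Titration 0.7 nM to 77 uM, data normalized to no-enzyme and full-activity controls, Hill-fitted AC50.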
Background: A counterscreen serves to expose hits that act by an unwanted route or on another target.

The target in experiment [15] is alpha-glucosidase (Oryza sativa, rice) (UniProt Q653V4). The experiment can be described thus: Counterscreen for Glucocerebrosidase Inhibitors: qHTS Assay for Rice alpha-Glucosidase at pH 5.0 (AID 997).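 Note: 0% = full activity with enzyme and -100% = basal without enzyme.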 In a few lines: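 Endpoint fluorogenic assay at pH 5.0: compounds (0.7 nM to 77 uM) titrated against 4 nM rice enzyme and 400 uM 4-MU-alpha-glucoside for 20 min at room temperature; NaOH/glycine stop, read ex 365/em 440 nm, Hill-fitted AC50.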

Experiment [16] in a line: NFAT Signaling Pathway (AID 444; active = well fitted curve in either direction with a large enough effect, not every such curve was filed as active). As to conditions: Jurkat NFAT-bla M1, carbachol, beta-lactamase ratio, 5 h; at 17.2 µM (top of the series) unless noted. In a few lines:
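Read-out: CCF4 FRET ratio (460 nm/530 nm) after 1 h RT dye loading, used for %activity and AC50 from titration series. Cells: Jurkat NFAT-β-lactamase/M1 line, treated with compound plus 1 uM carbachol for 5 h, 37 °C.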

Experiment [17] concerns the target Muscarinic acetylcholine receptor M1 (Rattus norvegicus) (UniProt P08482). In words: qHTS Assay for Antagonists of Acetylcholine Muscarinic M1 Receptor: Kinetic Measurement of Intracellular Calcium Response (AID 943). Note: potency is the fitted concentration of half-maximal effect; nearly all actives have a fitted effect of over 75% in size. In a few lines: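 Read-out: peak over basal Fluo-4 fluorescence, kinetic at 1 Hz for 4 min after EC80 carbachol (100 nM final). Rat M1-CHO cells, dye loaded 1 h at 37C, compound added 10 min before agonist.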

The target in experiment [18] is Cytochrome P450 2C9 (Homo sapiens) (UniProt P11712). The experiment can be described thus: qHTS Assay for Inhibitors and Substrates of Cytochrome P450 2C9 (AID 883). Note: % is set by controls: 0 for no effect and ±100 for the full control effect; nearly all actives have a fitted effect of over 60% in size. A digest of the protocol: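 Turnover of Luciferin-H (100uM, KM) by 10nM human CYP2C9 was measured over 60 min at 37C with NADPH regeneration; inhibitors and some substrates reduce luminescence. Data normalized to sulphaphenazole 57uM.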

Experiment [19] deals with Cytochrome P450 2D6 (Homo sapiens) (UniProt P10635). In words: qHTS Assay for Inhibitors and Substrates of Cytochrome P450 2D6 (AID 891). Note: potency is the fitted concentration of half-maximal effect; nearly all actives have a fitted effect of over 60% in size. A digest of the protocol:
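Luminescent read-out of luciferin formed by 5 nM human CYP2D6 demethylating 30 uM Luciferin-ME EGE (Km level) over 60 min at room temperature after NADPH regeneration addition. Data normalized to full inhibition by 1.43 uM quinidine.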

Experiment [20] concerns the target Cytochrome P450 2C19 (Homo sapiens) (UniProt P33261). The experiment can be described thus: qHTS Assay for Inhibitors and Substrates of Cytochrome P450 2C19 (AID 899). Note: % is set by controls: 0 for no effect and ±100 for the full control effect; nearly all actives have a fitted effect of over 60% in size. A digest of the protocol: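 Reactions contain 5nM enzyme, 10uM Luciferin-H EGE (KM) and 50mM KPO4; compound preincubates 10 min at 37C, NADPH regeneration starts turnover for 60 min. Luminescence after detection reagent gives activity.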

A number with no mark means an inactive call. Inconclusive results are not listed. Active and inactive are the calls of the source. Unless noted, calls come from the whole dose curve; as a rule, active = well fitted curve in the direction sought with a large enough effect; inconclusive = small, poorly fitted or top-dose-only effect, or another doubt; inactive = no such curve, though single readings can be large; an effect the other way counts as inactive or inconclusive.

Sequence of Guanine nucleotide-binding protein G(i) subunit alpha-1 (Homo sapiens) (P63096 whole entry, looked up): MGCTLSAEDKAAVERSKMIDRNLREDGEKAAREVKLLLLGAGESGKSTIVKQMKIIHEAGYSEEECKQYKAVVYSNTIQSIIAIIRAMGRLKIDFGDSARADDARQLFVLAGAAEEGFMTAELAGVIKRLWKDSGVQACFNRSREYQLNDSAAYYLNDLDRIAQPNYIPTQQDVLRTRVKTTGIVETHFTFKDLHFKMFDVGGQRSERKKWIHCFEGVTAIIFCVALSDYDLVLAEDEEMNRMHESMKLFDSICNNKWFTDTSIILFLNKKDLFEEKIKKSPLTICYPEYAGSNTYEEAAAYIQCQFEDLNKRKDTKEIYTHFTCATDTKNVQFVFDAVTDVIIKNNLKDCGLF
Sequence of Pyruvate kinase PKM (Homo sapiens) (P14618 whole entry, looked up): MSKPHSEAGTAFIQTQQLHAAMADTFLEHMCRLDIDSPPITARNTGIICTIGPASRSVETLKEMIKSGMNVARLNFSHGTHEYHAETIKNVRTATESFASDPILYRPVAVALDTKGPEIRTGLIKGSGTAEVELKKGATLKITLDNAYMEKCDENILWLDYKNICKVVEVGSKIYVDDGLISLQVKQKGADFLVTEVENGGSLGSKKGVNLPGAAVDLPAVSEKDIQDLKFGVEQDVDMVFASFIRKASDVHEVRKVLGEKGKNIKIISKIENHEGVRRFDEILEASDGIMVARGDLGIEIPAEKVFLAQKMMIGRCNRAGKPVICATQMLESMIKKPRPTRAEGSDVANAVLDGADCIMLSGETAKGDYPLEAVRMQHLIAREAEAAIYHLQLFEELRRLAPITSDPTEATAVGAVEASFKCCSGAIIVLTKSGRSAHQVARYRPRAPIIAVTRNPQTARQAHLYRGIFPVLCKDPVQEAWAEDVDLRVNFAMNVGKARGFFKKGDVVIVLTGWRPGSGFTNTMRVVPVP
Sequence of Muscarinic acetylcholine receptor M1 (Rattus norvegicus) (P08482 whole entry, looked up): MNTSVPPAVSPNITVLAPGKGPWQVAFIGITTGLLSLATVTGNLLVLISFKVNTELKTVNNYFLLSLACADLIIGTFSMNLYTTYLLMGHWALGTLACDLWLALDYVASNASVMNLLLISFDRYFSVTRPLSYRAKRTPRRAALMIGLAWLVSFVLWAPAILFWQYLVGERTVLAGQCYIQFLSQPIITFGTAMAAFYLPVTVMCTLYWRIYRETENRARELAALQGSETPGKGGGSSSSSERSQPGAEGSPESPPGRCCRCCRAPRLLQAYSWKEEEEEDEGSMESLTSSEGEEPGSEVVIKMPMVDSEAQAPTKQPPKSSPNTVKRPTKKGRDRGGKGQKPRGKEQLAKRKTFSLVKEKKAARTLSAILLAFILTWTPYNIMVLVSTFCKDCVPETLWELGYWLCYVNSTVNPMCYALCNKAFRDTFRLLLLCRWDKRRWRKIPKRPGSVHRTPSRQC
Sequence of Alpha-galactosidase A (Homo sapiens) (P06280 whole entry, looked up): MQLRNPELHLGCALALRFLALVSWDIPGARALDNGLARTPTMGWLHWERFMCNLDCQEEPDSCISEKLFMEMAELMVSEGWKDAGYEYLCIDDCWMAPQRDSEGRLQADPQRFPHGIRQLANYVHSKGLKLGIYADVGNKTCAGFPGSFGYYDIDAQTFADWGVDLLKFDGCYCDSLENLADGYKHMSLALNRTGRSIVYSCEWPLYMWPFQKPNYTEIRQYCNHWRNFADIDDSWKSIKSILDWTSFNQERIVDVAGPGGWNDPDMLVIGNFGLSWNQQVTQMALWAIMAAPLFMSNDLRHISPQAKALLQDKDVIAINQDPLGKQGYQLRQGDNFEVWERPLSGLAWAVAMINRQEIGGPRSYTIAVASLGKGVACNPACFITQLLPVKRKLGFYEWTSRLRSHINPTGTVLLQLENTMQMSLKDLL
Sequence of Cytochrome P450 1A2 (Homo sapiens) (P05177 whole entry, looked up): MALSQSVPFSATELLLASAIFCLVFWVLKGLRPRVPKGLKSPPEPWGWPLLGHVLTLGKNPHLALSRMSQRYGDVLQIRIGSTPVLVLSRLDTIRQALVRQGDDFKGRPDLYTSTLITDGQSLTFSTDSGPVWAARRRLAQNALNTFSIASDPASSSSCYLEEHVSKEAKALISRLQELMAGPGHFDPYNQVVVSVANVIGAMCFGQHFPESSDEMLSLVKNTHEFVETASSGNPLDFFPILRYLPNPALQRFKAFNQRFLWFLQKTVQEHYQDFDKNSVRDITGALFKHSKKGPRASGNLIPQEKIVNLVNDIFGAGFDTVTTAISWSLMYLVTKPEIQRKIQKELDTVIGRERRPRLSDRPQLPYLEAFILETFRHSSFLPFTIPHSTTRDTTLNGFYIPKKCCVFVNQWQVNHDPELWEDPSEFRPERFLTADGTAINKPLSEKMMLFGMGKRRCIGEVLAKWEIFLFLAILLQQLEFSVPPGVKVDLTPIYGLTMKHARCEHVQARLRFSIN
Sequence of Glucocorticoid receptor (Homo sapiens) (P04150 whole entry, looked up): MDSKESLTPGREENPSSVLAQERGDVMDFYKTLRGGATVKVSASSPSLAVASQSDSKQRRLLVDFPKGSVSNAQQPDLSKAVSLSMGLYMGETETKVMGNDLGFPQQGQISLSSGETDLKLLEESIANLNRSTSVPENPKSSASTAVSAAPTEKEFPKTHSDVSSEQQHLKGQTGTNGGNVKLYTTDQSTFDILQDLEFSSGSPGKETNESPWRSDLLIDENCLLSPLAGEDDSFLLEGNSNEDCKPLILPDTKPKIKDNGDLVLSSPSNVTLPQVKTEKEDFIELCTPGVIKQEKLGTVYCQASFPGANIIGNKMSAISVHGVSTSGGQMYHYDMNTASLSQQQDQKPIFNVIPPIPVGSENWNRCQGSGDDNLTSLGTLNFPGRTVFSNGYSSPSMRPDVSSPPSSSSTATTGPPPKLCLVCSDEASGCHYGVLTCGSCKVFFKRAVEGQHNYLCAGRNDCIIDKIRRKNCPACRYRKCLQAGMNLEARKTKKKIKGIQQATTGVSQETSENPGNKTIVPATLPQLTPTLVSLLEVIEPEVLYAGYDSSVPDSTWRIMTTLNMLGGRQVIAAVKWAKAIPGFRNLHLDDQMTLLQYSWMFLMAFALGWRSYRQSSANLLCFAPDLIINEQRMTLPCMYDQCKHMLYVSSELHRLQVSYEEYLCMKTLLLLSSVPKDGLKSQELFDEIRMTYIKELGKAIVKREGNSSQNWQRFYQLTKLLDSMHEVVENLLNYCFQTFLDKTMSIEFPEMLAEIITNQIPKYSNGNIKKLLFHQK
Sequence of Pyruvate kinase (Leishmania mexicana) (Q27686 2-499 E452W): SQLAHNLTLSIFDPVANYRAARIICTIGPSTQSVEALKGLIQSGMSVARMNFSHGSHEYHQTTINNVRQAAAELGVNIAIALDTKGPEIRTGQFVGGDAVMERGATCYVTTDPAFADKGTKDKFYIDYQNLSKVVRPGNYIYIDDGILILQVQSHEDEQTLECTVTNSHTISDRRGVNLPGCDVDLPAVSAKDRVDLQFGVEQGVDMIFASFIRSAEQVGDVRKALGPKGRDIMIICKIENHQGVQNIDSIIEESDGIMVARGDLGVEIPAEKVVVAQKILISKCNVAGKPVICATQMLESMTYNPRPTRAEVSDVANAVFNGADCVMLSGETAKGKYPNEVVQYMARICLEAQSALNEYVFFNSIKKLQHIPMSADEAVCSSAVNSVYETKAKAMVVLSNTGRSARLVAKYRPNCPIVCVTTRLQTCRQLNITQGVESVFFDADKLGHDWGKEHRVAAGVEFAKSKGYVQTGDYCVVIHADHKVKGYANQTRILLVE
Sequence of 3',5'-cyclic-AMP phosphodiesterase 4B (Homo sapiens) (Q07343 whole entry, looked up): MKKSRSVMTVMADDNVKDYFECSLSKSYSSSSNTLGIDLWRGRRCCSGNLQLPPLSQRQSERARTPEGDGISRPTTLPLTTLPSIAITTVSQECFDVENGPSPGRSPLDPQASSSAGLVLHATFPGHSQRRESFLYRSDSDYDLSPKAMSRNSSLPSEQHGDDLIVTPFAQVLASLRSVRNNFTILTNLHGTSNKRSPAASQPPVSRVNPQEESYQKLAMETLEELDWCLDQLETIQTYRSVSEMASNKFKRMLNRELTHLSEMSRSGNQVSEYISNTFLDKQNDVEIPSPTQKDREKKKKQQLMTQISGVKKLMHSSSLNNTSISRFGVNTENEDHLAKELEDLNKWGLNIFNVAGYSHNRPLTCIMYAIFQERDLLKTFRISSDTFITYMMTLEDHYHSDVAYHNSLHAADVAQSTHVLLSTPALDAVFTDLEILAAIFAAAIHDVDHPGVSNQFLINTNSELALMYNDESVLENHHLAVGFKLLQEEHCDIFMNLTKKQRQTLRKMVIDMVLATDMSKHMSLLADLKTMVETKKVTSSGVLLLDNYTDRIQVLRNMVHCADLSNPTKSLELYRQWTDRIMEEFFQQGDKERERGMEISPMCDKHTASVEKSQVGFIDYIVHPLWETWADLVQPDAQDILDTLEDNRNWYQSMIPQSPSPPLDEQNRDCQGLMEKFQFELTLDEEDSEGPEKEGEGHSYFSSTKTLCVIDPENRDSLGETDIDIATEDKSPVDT
Sequence of Cytochrome P450 2C9 (Homo sapiens) (P11712 whole entry, looked up): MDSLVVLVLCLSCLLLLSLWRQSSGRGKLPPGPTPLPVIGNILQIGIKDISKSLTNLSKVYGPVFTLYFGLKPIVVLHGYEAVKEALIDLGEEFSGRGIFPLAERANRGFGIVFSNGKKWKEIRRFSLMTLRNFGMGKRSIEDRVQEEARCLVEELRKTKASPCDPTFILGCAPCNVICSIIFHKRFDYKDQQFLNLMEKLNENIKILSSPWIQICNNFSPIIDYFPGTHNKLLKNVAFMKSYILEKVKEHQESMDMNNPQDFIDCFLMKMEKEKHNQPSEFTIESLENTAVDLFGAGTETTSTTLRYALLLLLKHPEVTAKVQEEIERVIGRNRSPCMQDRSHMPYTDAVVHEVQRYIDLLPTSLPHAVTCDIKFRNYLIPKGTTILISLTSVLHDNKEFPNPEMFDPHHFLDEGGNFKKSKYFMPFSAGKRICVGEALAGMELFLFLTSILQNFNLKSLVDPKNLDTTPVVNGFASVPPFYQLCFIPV

With `C[C@@]12CCC(=O)C=C1CC[C@@H]1[C@@H]2[C@H](O)C[C@]2(C)[C@@H]1CC[C@]2(O)C(=O)COC(=O)CCC(=O)O`, the activity change, negative = inhibition in [1] is -0.329% [at 38 µM]. The Potency entry in experiment [2], in experiment [6], in [7], in experiment [10], in experiment [11] and in experiment [12] was “inactive” throughout. Further, the activity, negative = inhibition in experiment [3] is -14.6% [at 38 µM]. In addition, the results for the Potency in experiment [4], in experiment [5] and in experiment [9] were 112 nM (active), 1120 nM (active) and 224 nM (active), respectively. Further, the outcome in experiment [8], in experiment [13], in [14] and in experiment [15] was inactive.
In the case of `COc1cc2nc(N3CCN(C(=O)[C@H]4COc5ccccc5O4)CC3)nc(N)c2cc1OC`, the activity change, negative = inhibition in [1] is -28.6% [at 38 µM]. For the same compound, the Potency result in [2], in [6], in experiment [10] and in experiment [12] was “inactive” in each case. In addition, the activity, negative = inhibition in [3] is -8.72% [at 38 µM]. The outcome in [8], in [13], in [14] and in [15] was inactive.
Consider `Clc1ccccc1-c1nnc2sc(-c3ccco3)nn12`, for which the activity change, negative = inhibition in experiment [1] is -8.96%; in [16], 6.46%. For the same compound, the activity, negative = inhibition in [3] was 0.557%.
For the compound `O=C(OCCN1CCOCC1)c1ccc(OCCN2CCOCC2)cc1`, the activity change, negative = inhibition in [1] was 1.65%; in [16], -7.8%. In addition, the activity, negative = inhibition in [3] is -3.54%. For the same compound, the Potency in experiment [4] is more than 20600 nM.
On to `O[Si@](CCCN1CCCCC1)(c1ccc(F)cc1)C1CCCCC1`, for which the activity change, negative = inhibition in [1] is 11.3% [at 38 µM]. Also, the Potency entry in [2], in experiment [6], in [9] and in [12] was “inactive” throughout. Besides, the activity, negative = inhibition in [3] was 1.42% [at 38 µM]. Also, the Potency in experiment [4] was more than 46000 nM; in experiment [5] it was more than 46000 nM; in [17], 178 nM (active); in experiment [11] it was 1410 nM (active). Also, the call in [8], in experiment [13], in [14] and in experiment [15] was inactive.
Regarding `CC1(NC[C@@H](O)COc2cccc3[nH]ccc23)CCC(C(C)(C)NC(=O)CBr)CC1` (stereo not given in full), in [1], the activity change, negative = inhibition is 7.03% [at 38 µM]. Besides, the Potency entry in [2], in experiment [7], in experiment [18] and in experiment [20] was “inactive” in each case. Moreover, the activity, negative = inhibition in experiment [3] was 18.1% [at 38 µM]. The Potency in experiment [4] was more than 46000 nM; in experiment [5] it was more than 46000 nM; in [19] it was 1260 nM (active).
